In all, about 3,200 compounds went through this assay and about 2,200 (69%) were called active. The set was probably picked from earlier hits. A selection follows. Unmarked numbers belong to inactive results.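 How the source made its calls: active means activation, as change over the incubation, above the mean of all tested compounds plus 3 SD (cut at about 13% in these data); inactive means the rest.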

Kallikrein-7 (Homo sapiens), sequence (P49862 whole entry, looked up): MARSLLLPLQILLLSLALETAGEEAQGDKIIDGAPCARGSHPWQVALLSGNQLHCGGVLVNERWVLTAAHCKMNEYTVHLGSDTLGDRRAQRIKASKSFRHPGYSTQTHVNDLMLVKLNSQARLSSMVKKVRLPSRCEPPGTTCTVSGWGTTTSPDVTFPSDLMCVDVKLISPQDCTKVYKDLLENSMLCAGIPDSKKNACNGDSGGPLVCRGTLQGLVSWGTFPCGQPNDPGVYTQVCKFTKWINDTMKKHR

This assay addresses Kallikrein-7 (Homo sapiens) (UniProt P49862). Nature of the assay: proKLK7 zymogen activators, confirmation, biochemical, fluorescence intensity, triplicate (AID 686949). The note with it: purified proKLK7, EDANS-DABCYL substrate fluorescence; at 7 µM; active compounds read high; scaled: vehicle 0, mature enzyme 100.
Take `COc1nc(N=C(N)N)nc2c(C)cccc12`: the activation is 23.8% (active). As to `CC1(C)CN(c2ccc(-c3ccnc4ncnn34)cc2)C1=O`, the activation is 68.6% (active). As for `COc1cccc(NC(=O)CN(C)C(=O)/C=C/c2cc(OC)ccc2OC)c1`, the activation is -101%.

On to `COCc1cc(=O)oc2cc(NS(=O)(=O)c3ccc(C)cc3)ccc12`, for which the activation is 72.3% (active). As to `COc1cc(/C=C/C(=O)Nc2ccc(OC)c(S(=O)(=O)N3CCOCC3)c2)ccc1OCC#N`, the activation was 96.2% (active). Turning to `CC1(C)Oc2ccc3ccc(=O)oc3c2/C(=N/O)C1=O`, the activation is 89.9% (active).

In the case of `CN(C(=O)COc1ccccc1)c1nnc(-c2ccncc2)s1`, the activation is 111% (active). `N#Cc1nc(-c2cccc3ccccc23)oc1N`: the activation was 70.2% (active). For `Oc1ccc2ccc3cccc[n+]3c2c1`, the activation is 34.6% (active). For `CCc1ccc(-c2cc(C(=O)NCc3ccco3)c3ccccc3n2)s1`, the activation is 75.3% (active). With `CN(C)CCCn1c(N)c(C#N)c2nc(C#N)c(C#N)nc21`, the activation was 38% (active). Regarding `CCCCCC(=O)Nc1ccc(-c2cn3cccnc3n2)cc1`, the activation is 24.5% (active).

For `CCC(c1nnnn1Cc1ccco1)N(CCc1ccccc1)Cc1cc2ccc(OC)cc2[nH]c1=O` (centres undefined), the activation is -0.98%. For `COCCN(CCOC)c1nc(N)c2c(N)nc3c(c2c1C#N)CC(=O)N3Cc1ccc(Cl)cc1`, the activation is -29.9%. To `FC(F)(F)Oc1ccc(-c2cn3cccnc3n2)cc1` belongs 36.4% (active); to `Cc1ccc(C2Nc3ccccc3C(=O)N2CCN2CCNC2=O)cc1` (centres undefined), 16.7% (active). As for `Cc1nc2ccc(N)nc2nc1C`, the activation is 49.6% (active).

For `C[C@@H]1C(c2ccc(F)cc2)=NN(c2ccc(Br)cc2)[C@H]1C(=O)N1CCOC1=O`, the activation was 27.9% (active). In the case of `CC(C)Cc1nc(Nc2ccc(S(=O)(=O)N3CCCC3)cc2)c2nnn(Cc3ccccc3)c2n1`, the activation was 43.6% (active). In the case of `CCCCN(CCCC)CC(O)Cn1c2ccccc2c(=O)c2ccccc21` (centres undefined), the activation is 13.8% (active).

With `COc1ccc(-c2cn3cccnc3n2)cc1`, the activation is 68.6% (active).

With `COc1ccc2nc(Nc3nc4cc5c(cc4s3)OCCO5)sc2c1`, the activation was -12.6%. `COc1ccc(-c2cc(C(=O)n3cnc4ccccc43)c3ccccc3n2)cc1`: the activation was 56.7% (active). With `O=C(NCCN1CCOCC1)c1cc(-c2cccs2)nc2ccccc12`, the activation is 24.8% (active). With `CC(=O)Oc1ccc2c(C)c(CC(C)O)c(=O)oc2c1` (centres undefined), the activation is 72.5% (active). `CC(=O)N1CCN(C(=O)c2cc(-c3ccc(C)o3)nc3ccccc23)CC1`: the activation was 62.7% (active). The result for `COc1ccc2c(c1)CCc1cn3ncc(C#N)c3nc1-2` reads -106%; that for `CCn1c(=N)c(C(=O)NCCCOC)cc2c(=O)n3cccc(C)c3nc21`, 72.2% (active); that for `Nc1ccccc1-c1nc2ccncc2[nH]1`, 2.63%. On to `CCN1CCN(C(=O)c2cc3cc4ccc(OC)cc4nc3s2)CC1`, for which the activation was -15.9%. The result for `Cc1cc(=O)oc2c3c(cc(OCC(=O)N[C@H](C(=O)O)c4ccccc4)c12)OC(C)(C)CC3` reads 34% (active); that for `O=C(OC1CCOC1=O)c1ccc(-c2nc3ccccc3s2)s1` (centres undefined), 17.6% (active). The result for `Cc1cc(S(=O)(=O)c2cc3ccc(O)c(C)c3oc2=O)ccc1F` reads 59.1% (active); that for `CCC1=C(C(=O)OC)C(c2cc(OC)ccc2OC)C(C#N)=C(N)O1` (centres undefined), 32.8% (active). With `O=C(O)c1cccnc1Sc1ncnc2sc3c(c12)CCC3`, the activation was 17.9% (active).

For `COc1cccc2sc3cc(NCC[C@@H]4CCCN4C)ccc3c(=O)c12`, the activation was 46.9% (active). The result for `Cc1c(C)c2c(OCC(=O)N[C@@H](C(=O)O)c3ccccc3)cc3c(c2oc1=O)CCC(C)(C)O3` reads 36.6% (active); that for `O=C(/C=C/c1ccc2c(c1)OCCO2)c1ccc(O)cc1`, 3.2%. Take `CN(C(=O)c1ccccn1)c1nnc(-c2ccccn2)s1`: the activation was 74% (active). Take `CNc1cncc(-c2cccc(C(=O)N3CCOCC3)c2)n1`: the activation is 38.8% (active). Consider `Cc1cc2c(nc1C)CCCN2C`, for which the activation is 0.32%. As to `CCN(CC)CCCNC(=O)c1cc2c(=O)[nH]c3ccc(C)cc3c2s1`, the activation is 1.54%. For `CCOc1ccccc1C1C(C(=O)OC)=CN(C)C=C1C(=O)OC`, the activation was -23.5%. With `c1ccc(-c2cn3cccnc3n2)cc1`, the activation is 68.7% (active). For `Cn1cccc1/C=N/NC(=O)CNc1cccc2ccccc12`, the activation is 2.27%.

Take `CC1CC(C)CN(S(=O)(=O)c2cccc(C(=O)N3C(=O)c4cccc(N)c4C3=O)c2)C1` (centres undefined): the activation is 240% (active). The result for `O=c1oc2cc(O)ccc2cc1-c1ccc(F)cc1` reads 76% (active); that for `CCCCCn1c(=O)c(C(=O)OCC)c(Cl)c2ccccc21`, -0.17%; that for `Cc1nn(-c2ccccc2)c(C)c1NC(=O)COC(=O)c1cc(Cl)ccc1O`, 24.2% (active). On to `CN(C)Cc1c(O)ccc2c(=O)c(-c3ccccc3Cl)coc12`, for which the activation is 70.2% (active). Turning to `CC(=O)Nc1nc2ncccn2c1-c1ccc(C(F)(F)F)cc1`, the activation was 30.9% (active). To `COc1cc(/C=N\NC(=O)c2nonc2N)c(OC)cc1Br` belongs 75.4% (active); to `C/C(=C\c1ccccc1)C1NC(=O)c2c(sc3c2CCCC3)N1` (centres undefined), 22.4% (active). The result for `CC(=O)Nc1ccc(S(=O)(=O)NCC(=O)OCc2cc(=O)oc3ccc4ccccc4c23)cc1` reads 218% (active). With `CC(=O)NN1C(=O)c2ccccc2NC1c1ccccc1` (centres undefined), the activation is 33.8% (active). Regarding `Cc1oc2nc(SCC(=O)Nc3ccc(S(N)(=O)=O)cc3)nc(NC(=O)c3ccccc3)c2c1C`, the activation is 5.56%.

As for `CN1CCCc2cc(C#N)c(=O)[nH]c21`, the activation is 33.1% (active). The result for `COc1cc(C(=O)N2C(=O)c3cccc(N)c3C2=O)cc(OC)c1OC` reads 127% (active); that for `COc1ccc(CCNC(=O)Nc2ccc3c(c2)c(=O)n(C)n3C)cc1OC`, 24.5% (active); that for `CCCn1c(=NC(C)=O)c(C(=O)OCC)cc2c(=O)n3ccccc3nc21`, 33.5% (active). Regarding `O=C(Nc1nncs1)c1ccccc1NS(=O)(=O)c1cccs1`, the activation was 26.4% (active). `CN(C)CCN1CCN(c2cc(-c3cccc(Cl)c3)nc3ccnn23)CC1`: the activation is 0.23%. With `NC(N)=Nc1nc(-c2ccccc2)c2cc(Cl)ccc2n1`, the activation is -1.67%. For `CCOc1ccc(N2C(=O)CC(N(O)c3ccccc3)C2=O)cc1` (centres undefined), the activation is 166% (active).

(Values after PubChem BioAssay AID686949 (The Scripps Research Institute Molecular Screening Center, 2013).)
